Measured values as given in PubChem BioAssay AID584 (National Center for Advancing Translational Sciences (NCATS), 2007).
Among all 71,000 compounds or so, about 65 (0.09%) were called active. This excerpt belongs to a sample that is enriched for actives. Values without a mark were called inactive. Calls come from the whole dose curve; as a rule, active = well fitted curve in the direction sought with a large enough effect; inconclusive = small, poorly fitted or top-dose-only effect; inactive = flat fitted curve, though single readings scatter.

molecular target: Beta-lactamase (Escherichia coli (strain K12)) (UniProt P00811); experiment: Promiscuous and Specific Inhibitors of AmpC Beta-Lactamase (assay with detergent); conditions: purified AmpC, nitrocefin hydrolysis with detergent; series mostly up to 28.7 µM; activity change, negative = inhibition: at the top concentration
Protocol: NIH Molecular Libraries Screening Centers Network [MLSCN]
NIH Chemical Genomics Center [NCGC]
PI Name: Shoichet, Brian K.
This aggregation profiling approach exploits the sensitivity of aggregate formation to detergent. Inhibition of b-lactamase is measured in the presence and absence of 0.01% Triton X-100. This particular assay had the prescence of 0.01% Triton X-100. See Pubchem assay "Promiscuous and Specific Inhibitors of AmpC Beta-Lactamase (assay without detergent)" for related screen. Compounds that inhibit only in the absence of detergent are considered likely promiscuous aggregators.
A screen of 1,030 compounds was performed in Brian Shoichet's lab in 96-well format. AmpC activity was measured by following the absorbance at 480 nm. Nitrocefin is a chromogenic substrate: while nitrocefin is yellow (lmax 390 nm), the product of its hydrolysis is red (lmax 486 nm, 17,000 M-1). AmpC beta lactamase was provided by Brian Shoichet and Brian Feng, UCSF.
NCGC Assay Protocol Summary:
20 mM phosphate buffer, pH 7.0
Triton X-100: No Detergent screen: 0.0001%, Detergent screen: 0.01%.
Buffer in columns 3 and 4 as negative control (no enzyme).
5.3 nM AmpC in columns 1, 2, 5-48. Titration of UCSF compound 9 control (from 10 mM, then 1:2) pin-transferred to column 2. Column 1 is neutral (100% activity).
Six uL of reagents were dispensed to 1536-well Greiner black clear bottom plates. Compounds and controls (23 nL) were transferred via Kalypsys PinTool. The plates were incubated for 15 min at room temperature, and then 2 uL of 800 uM solution of nitrocefin was added to start the reaction. The plates were immediately transferred to and read every 20 seconds for 4 min on ViewLux (Perkin-Elmer) High-throughput CCD imager using 480 nm absorbance protocol. During dispense, reagent bottles were kept submerged into 4 deg C water bath.
Keywords: NIH Roadmap, MLSCN, MLI, MLSMR, qHTS, NCGC, AmpC Beta-Lactamase, Aggregation
% is set by controls: 0 for no effect and ±100 for the full control effect; potency is the fitted concentration of half-maximal effect.

Chain of Beta-lactamase (Escherichia coli (strain K12)) (P00811 whole entry, looked up): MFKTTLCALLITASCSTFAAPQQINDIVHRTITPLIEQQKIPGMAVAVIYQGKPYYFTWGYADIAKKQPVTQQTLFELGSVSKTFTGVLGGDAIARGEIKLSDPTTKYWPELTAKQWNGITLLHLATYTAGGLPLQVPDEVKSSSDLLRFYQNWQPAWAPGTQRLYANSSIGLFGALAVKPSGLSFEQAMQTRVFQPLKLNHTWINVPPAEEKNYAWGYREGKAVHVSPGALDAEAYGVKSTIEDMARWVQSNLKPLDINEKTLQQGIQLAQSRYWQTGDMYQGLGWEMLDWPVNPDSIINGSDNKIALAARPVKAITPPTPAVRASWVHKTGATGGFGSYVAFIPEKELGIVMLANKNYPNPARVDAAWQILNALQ

SMILES	Potency	activity change, negative = inhibition
COc1ccccc1-n1nnnc1S(=O)(=O)Cc1ccc(Cl)cc1	–	1.38%
COC(=O)Cn1c(=NC(=O)CSCC(=O)Nc2cc(C)on2)sc2ccccc21	–	7.05%
COc1ccc(-n2ncc3c(N4CCCc5ccccc54)ncnc32)cc1	–	-4.66%
CCOc1cc2[nH]c(=S)n(CCCN3CCCC3=O)c(=O)c2cc1OCC	–	-1.69%
CC(C)CC(=O)N=C1SC2CS(=O)(=O)CC2N1CCc1ccccc1 (configuration not stated)	–	2.35%
CC(C)CCNC(=O)CN(C(=O)Cn1nnc(-c2ccc(F)cc2)n1)C1CCCC1	–	15.1%
c1nnc2c3c4c(sc3ncn12)CCC4	–	2.4%
O=c1[nH]c(=O)n([C@H]2C[C@H](O)[C@H](CO)O2)cc1Br	–	-1.6%
CCCCSc1nnc(-c2ccc(NC(=O)CC)cc2)n1C	–	-3%
CCC(=O)c1ccc(OCC(O)CN2C(=O)NC(C)(C)C2=O)cc1 (configuration not stated)	–	10.9%
c1ccc(Nc2n[nH]nc2-c2ccccc2)cc1	–	-5.69%
CCn1c(CSc2ncccn2)nnc1SCC(=O)N1c2ccccc2CC1C (configuration not stated)	–	0.00583%
COC(=O)c1sc(=S)n(-c2ccccc2)c1N	–	-0.579%
NC(=NC(=O)c1ccccc1)C1=C(O)CCC1=O	–	14%
C#CCN1C(=O)C(O)(CC(=O)c2cc(OC)ccc2OC)c2ccccc21 (configuration not stated)	–	-7.87%
CCC(=O)Nc1ccccc1N1CCN(S(C)(=O)=O)CC1	–	-0.929%
COc1ccccc1OCCOc1ccc(/C=N/n2cnnc2)cc1	–	7.14%
CCOC(=O)C1CCN(C(=O)C2CCN(S(=O)(=O)N3CCCC3)CC2)CC1	–	-0.132%
Cc1cc(Br)ccc1NC(=O)C1CCCO1 (configuration not stated)	–	-2.73%
Cc1ccc(S(=O)(=O)N2CCOCC2)cc1C(=O)NCc1ccc(F)cc1	–	-4.01%
CCS(=O)(=O)n1nc(-c2ccccc2)nc1SCc1ccccc1	–	-2.9%
O=C(Oc1cccnc1)c1cc2ccccc2oc1=O	10 µM (active)	–
COC(=O)[C@@]1(Cc2ccccc2)[C@H]2c3cc(C(=O)N4CCCC4)n(Cc4ccc(C)o4)c3C[C@H]2CN1C(=O)c1ccccc1	–	-3.5%
COCC(C)NC(=O)c1ccc(Cl)c(Cl)c1 (configuration not stated)	–	-5.24%
Cc1ccc2c(CSc3nncs3)cc(=O)oc2c1	–	13.6%
CCOC(=O)C1C(=O)C=C(c2ccc(OC)cc2)CC1c1ccco1 (configuration not stated)	–	-3.67%

SMILES	Potency	activity change, negative = inhibition
CCC(=O)Nc1ccc2c(c1)nc(CCN1CCN(C)CC1)n2C	–	-3.74%
COc1ccc(OC)c(C2N(c3ccccn3)C(=O)C3CCCN32)c1 (configuration not stated)	–	-2.28%
O=C(Nc1ccc(NC(=O)c2cccs2)cn1)c1ccco1	–	2.68%
CCCN(CCC)CCNC(=O)c1cc2c(C)nc3ccccc3c2o1	–	9.75%
CC(C)Cc1ccc(S(=O)(=O)N2CCN(C(=O)c3ccco3)CC2)cc1	–	-7.76%
O=C(CS(=O)(=O)c1cn(Cc2cccc(F)c2)c2ccccc12)N1CCCCC1	–	-1.35%
O=C1CCc2cc(S(=O)(=O)N3CCC(C(=O)NCc4ccccc4Cl)CC3)ccc2N1	–	11.6%
CCCCc1nc2ccccc2c(NC(=O)CN2CCN(C)CC2)c1CCC	–	-6.24%
Cc1ccc(Cn2nnc3c(=O)n(CC(=O)N4CCCCC4)cnc32)cc1	–	-3.82%
Cc1ccc(C)n1-c1ccncc1	–	-1.08%
CCON=C1C(C)(C)C(C)(C)C(C)(C)C1(C)C	–	-1.9% [at 5.75 µM]
Cc1ccc(C2(c3ccc(C)cc3)NC(=O)N(Cc3c(C)noc3C)C2=O)cc1	–	-4.23%
Cc1ccc(F)cc1NC(=O)c1ccc2c(c1)OCO2	–	-1.21%
COc1ccc(S(=O)(=O)N2CCCC(C(=O)N3CCN(C)CC3)C2)cc1C (configuration not stated)	–	0.3%
Cc1cc(C(=O)O)ccc1[N+](=O)[O-]	–	8.6%
COc1ccc(S(=O)(=O)N2CCC(C(=O)N3CCc4ccccc4C3)CC2)cc1OC	–	-5.79%
CCC(C)(C)n1nnnc1C(c1cccs1)N1CCN(c2nc3ccccc3s2)CC1 (configuration not stated)	–	0.863%
O=S(=O)(c1ccc(OCC(O)CN2CCN(c3ccccc3Cl)CC2)cc1)N1CCOCC1 (configuration not stated)	–	2.31%
CCCC(=O)C1=C(N(C)c2ccccc2)CC(C)(C)C(C(=O)OC)C1=O (configuration not stated)	–	-2.7%
COc1ccc(C(=O)Nc2c(N)nc(SCC(=O)N3CCC(C)CC3)[nH]c2=O)cc1OC	–	6.59%
O=C(O)C(=O)Cc1ccc2c(c1)OCO2	–	-2% [at 5.75 µM]
COC(=O)c1oc2ccc(Br)cc2c1NC(C)=O	–	9.99%
CCCCn1nnnc1NCc1cc(OC)c(OC)c(OC)c1	–	-0.286%
N#Cc1c2c(c(N3CCN(CCO)CC3)n3c1nc1ccccc13)CCCC2	–	-1.69%
Clc1ccc(Nc2nc(-c3cccs3)cs2)nc1	–	-2.26%
Cc1cccc(C)c1NC(=O)N1CC=C(n2c(=O)[nH]c3ccccc32)CC1	–	-0.392%
